Data: PubChem BioAssay AID1159580 (chemical genetic matrix, 2015)
Where “and” joins values, the source holds several entries; their conditions need not be identical. Equal values may be shown once. Hit rate of the full screen: of about 5,500 compounds, about 2,000 (36%) were called active. Roughly 18% stayed inconclusive and do not appear here. Rule as the data show it: active = normalized growth mostly below about 0.91 (no sharp cut-off); inconclusive = no clear call, values can overlap the other calls; inactive = mostly above about 0.92. The list shows a part of the results.

Assay: chemical genetic growth profiling, strain panel (AID 1159580);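 also: tested at 20 µM; growth read once vehicle control cultures reached saturation at 30 °C; 1 = growth at the plate median or of vehicle wells; lower values mean less growth of the strain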
Details: growth OD

Measured: normalized growth

CNCCCN1c2ccccc2CCc2ccccc21
inactive: S. cerevisiae deletion strains, locus YKL009W, strain mrt4, hits give low values 1 | S. cerevisiae deletion strains, locus YKL068W, hits give low values 1 | S. cerevisiae deletion strains, locus YKL085W, strain MDH1 (second series), hits give low values 1.04 | S. cerevisiae deletion strains, locus YKL085W, strain MDH1, hits give low values 1.04 | S. cerevisiae deletion strains, locus YKL160W, strain elf1, hits give low values 1.03 | S. cerevisiae deletion strains, locus YKL190W, strain CNB1, hits give low values 1 | S. cerevisiae deletion strains, locus YKR001C, strain vps1, hits give low values 0.997 | S. cerevisiae deletion strains, locus YKR026C, strain gcn3, hits give low values 1.01 | S. cerevisiae deletion strains, locus YKR091W, strain srl3, hits give low values 1.01 | S. cerevisiae deletion strains, locus YLL001W, strain dnm1, hits give low values 1.03 | S. cerevisiae deletion strains, locus YLL026W, hits give low values 1.03 | S. cerevisiae deletion strains, locus YLL041C, strain sdh2, hits give low values 1.01 | S. cerevisiae deletion strains, locus YLR027C, strain aat2, hits give low values 1.03 | S. cerevisiae deletion strains, locus YLR039C, strain RIC1, hits give low values 1.22 | S. cerevisiae deletion strains, locus YLR058C, strain SHM2, hits give low values 1.01 | S. cerevisiae deletion strains, locus YLR102C, strain apc9, hits give low values 1 | S. cerevisiae deletion strains, locus YLR113W, strain HOG1, hits give low values 1.02 | S. cerevisiae deletion strains, locus YLR221C, strain rsa3, hits give low values 0.978 | S. cerevisiae deletion strains, locus YLR258W, strain gsy2, hits give low values 1 | S. cerevisiae deletion strains, locus YLR262C, strain YPT6 (second series), hits give low values 1.09 | S. cerevisiae deletion strains, locus YLR262C, strain YPT6, hits give low values 1.16 | S. cerevisiae deletion strains, locus YLR268W, strain sec22, hits give low values 0.988 | S. cerevisiae deletion strains, locus YLR320W, strain mms22, hits give low values 0.987 | S. cerevisiae deletion strains, locus YLR330W, strain CHS5, hits give low values 1.01 | S. cerevisiae deletion strains, locus YLR342W, strain FKS1 (second series), hits give low values 0.997 | S. cerevisiae deletion strains, locus YLR342W, strain FKS1, hits give low values 1.04 | S. cerevisiae deletion strains, locus YLR357W, strain rsc2, hits give low values 0.985 | S. cerevisiae deletion strains, locus YLR370C, strain arc18, hits give low values 1.02 | S. cerevisiae deletion strains, locus YLR371W, strain rom2, hits give low values 0.988 | S. cerevisiae deletion strains, locus YLR384C, strain iki3, hits give low values 1.01 | S. cerevisiae deletion strains, locus YLR418C, strain cdc73, hits give low values 0.938 | S. cerevisiae deletion strains, locus YML016C, strain PPZ1, hits give low values 0.997 | S. cerevisiae deletion strains, locus YML032C, strain rad52, hits give low values 0.999 | S. cerevisiae deletion strains, locus YML120C, strain ndi1, hits give low values 1.04 | S. cerevisiae deletion strains, locus YML124C, strain tub3, hits give low values 1 | S. cerevisiae deletion strains, locus YMR058W, strain fet3, hits give low values 1.02 | S. cerevisiae deletion strains, locus YMR078C, strain ctf18, hits give low values 1 | S. cerevisiae deletion strains, locus YMR125W, strain sto1, hits give low values 0.985 | S. cerevisiae deletion strains, locus YMR129W, hits give low values 1.01 | S. cerevisiae deletion strains, locus YMR205C, strain PFK2, hits give low values 1.04 | S. cerevisiae deletion strains, locus YMR223W, strain ubp8, hits give low values 0.983 | S. cerevisiae deletion strains, locus YMR231W, strain pep5, hits give low values 1.01 | S. cerevisiae deletion strains, locus YMR263W, strain SAP30, hits give low values 0.997 | S. cerevisiae deletion strains, locus YMR307W, strain GAS1, hits give low values 1.1 and 0.99 | S. cerevisiae deletion strains, locus YNL067W, strain RPL9B, hits give low values 0.998 | S. cerevisiae deletion strains, locus YNL071W, strain lat1, hits give low values 0.994 | S. cerevisiae deletion strains, locus YNL128W, strain TEP1, hits give low values 1.02 | S. cerevisiae deletion strains, locus YNL153C, strain GIM3, hits give low values 0.989 | S. cerevisiae deletion strains, locus YNL175C, strain NOP13, hits give low values 1 | S. cerevisiae deletion strains, locus YNL183C, strain NPR1, hits give low values 0.959 | S. cerevisiae deletion strains, locus YNL197C, strain WHI3, hits give low values 1 | S. cerevisiae deletion strains, locus YNL209W, strain ssb2, hits give low values 1 | S. cerevisiae deletion strains, locus YNL224C, strain SQS1, hits give low values 0.998 | S. cerevisiae deletion strains, locus YNL233W, strain BNI4, hits give low values 0.985 | S. cerevisiae deletion strains, locus YNL248C, strain rpa49, hits give low values 0.995 | S. cerevisiae deletion strains, locus YNL250W, strain rad50, hits give low values 1.01 | S. cerevisiae deletion strains, locus YNL271C, strain bni1, hits give low values 0.998 | S. cerevisiae deletion strains, locus YNL298W, strain CLA4, hits give low values 0.998 | S. cerevisiae deletion strains, locus YNL307C, strain MCK1, hits give low values 1 | S. cerevisiae deletion strains, locus YNL322C, strain KRE1 (second series), hits give low values 1.02 | S. cerevisiae deletion strains, locus YNL322C, strain KRE1, hits give low values 1.01 and 0.993 | S. cerevisiae deletion strains, locus YNR049C, strain mso1, hits give low values 1.01 | S. cerevisiae deletion strains, locus YNR052C, strain pop2, hits give low values 1.01 | S. cerevisiae deletion strains, locus YOL012C, strain htz1 0.655 | S. cerevisiae deletion strains, locus YOL147C, strain pex11, hits give low values 1 | S. cerevisiae deletion strains, locus YOR001W, strain rrp6, hits give low values 1.02 | S. cerevisiae deletion strains, locus YOR061W, strain CKA2, hits give low values 1.01 | S. cerevisiae deletion strains, locus YOR069W, strain VPS5, hits give low values 1.01 | S. cerevisiae deletion strains, locus YOR070C, strain gyp1, hits give low values 1.01 | S. cerevisiae deletion strains, locus YOR080W, strain dia2, hits give low values 1.03 | S. cerevisiae deletion strains, locus YOR083W, strain WHI5 (second series), hits give low values 1.03 | S. cerevisiae deletion strains, locus YOR083W, strain WHI5, hits give low values 1.02 | S. cerevisiae deletion strains, locus YOR106W, strain vam3, hits give low values 1.06 | S. cerevisiae deletion strains, locus YOR136W, strain idh2, hits give low values 0.999 | S. cerevisiae deletion strains, locus YOR144C, strain elg1, hits give low values 1 | S. cerevisiae deletion strains, locus YOR184W, strain ser1, hits give low values 1.03 | S. cerevisiae deletion strains, locus YOR231W, strain MKK1, hits give low values 1.01 | S. cerevisiae deletion strains, locus YOR265W, strain rbl2, hits give low values 1.02 | S. cerevisiae deletion strains, locus YOR270C, strain vph1, hits give low values 0.961 | S. cerevisiae deletion strains, locus YOR290C, strain snf2, hits give low values 0.981 | S. cerevisiae deletion strains, locus YOR316C, strain cot1, hits give low values 1.01 | S. cerevisiae deletion strains, locus YPL051W, strain arl3, hits give low values 1.01 | S. cerevisiae deletion strains, locus YPL055C, strain LGE1, hits give low values 0.96 | S. cerevisiae deletion strains, locus YPL078C, strain atp4, hits give low values 1.05 | S. cerevisiae deletion strains, locus YPL106C, strain sse1, hits give low values 1.04 | S. cerevisiae deletion strains, locus YPL240C, strain hsp82, hits give low values 1.01 | S. cerevisiae deletion strains, locus YPL241C, strain CIN2, hits give low values 1.01 and 0.994 | S. cerevisiae deletion strains, locus YPL256C, strain CLN2, hits give low values 1.01 | S. cerevisiae deletion strains, locus YPR119W, strain clb2, hits give low values 1 | S. cerevisiae deletion strains, locus YPR141C, strain kar3, hits give low values 1 | S. cerevisiae deletion strains, locus YPR163C, strain tif3, hits give low values 0.989 | S. cerevisiae deletion strains, locus YPR167C, strain met16, hits give low values 1.01 | S. cerevisiae deletion strains, strain wtn01, hits give low values 0.985 | S. cerevisiae strains, strain wild type, hits give low values 1.01
